Data on 14 compounds can be found in PubChem BioAssay (NCATS).

Results filed as inconclusive are left out. A number with no mark means an inactive call. Calls of active or inactive are those of the source. Calls follow the shape of the dose curve; as a rule, active = well fitted inhibition curve with a large enough effect; inconclusive = small, poorly fitted or top-dose-only effect; inactive = no such curve, though single readings can be large or run the other way.
% is scaled to controls: 0 for no effect and ±100 for the full control effect; potency is read from the fitted curve at half-maximal effect.

The target of the assay is N-terminal Xaa-Pro-Lys N-methyltransferase 1 (Homo sapiens) (UniProt Q9BV86). Briefly: qHTS Assay for Inhibitors of N-terminal methyltransferase 1 (NTMT1): LOPAC validation of the NTMT1 SAHH-coupled ThioGlo3 Assay (AID 1347143).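 Also: SAH from peptide methylation measured as thiol fluorescence via SAHH coupling and ThioGlo3; nearly all actives have a fitted effect of over 70% in size.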 The note with it: recombinant NTMT1, SAHH-coupled ThioGlo3 fluorescence; series mostly up to 114 µM; activity change, negative = inhibition: at the top concentration. In a few lines: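 Recombinant human NTMT1 (125nM) was pre-incubated 1 min at room temperature with compounds over a concentration range, then a mix of 100uM SAM, 10uM SAHH and 15uM ThioGlo3 (concentrations in added reagent) was added. ThioGlo3 fluorescence (ex 340/em 450nm) after 30 min was normalized to the initial reading.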
Sequence of N-terminal Xaa-Pro-Lys N-methyltransferase 1 (Homo sapiens) (Q9BV86 whole entry, looked up): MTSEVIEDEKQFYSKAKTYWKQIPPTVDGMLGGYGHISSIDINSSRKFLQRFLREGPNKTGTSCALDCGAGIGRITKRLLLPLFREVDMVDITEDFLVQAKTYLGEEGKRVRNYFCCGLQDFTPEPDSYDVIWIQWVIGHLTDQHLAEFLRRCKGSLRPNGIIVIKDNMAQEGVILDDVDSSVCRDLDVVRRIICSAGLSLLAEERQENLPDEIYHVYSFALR
With `CN1C2CCC1CC(OC(=O)c1cc(Cl)cc(Cl)c1)C2` (centres undefined), the “activity change, negative = inhibition” value was -10.9%.
In the case of `NCc1cc(=O)[nH]o1`, the “activity change, negative = inhibition” value was -11.8%.
Still for that read-out and setting: the same measure for `C[C@@H](N)Cc1cnc[nH]1`: -20.7%.
In the case of `Cc1nccc2c1[nH]c1ccccc12`, the Potency is 79.4 µM (active).
Take `NC1CCc2cc(O)c(O)cc2C1` (centres undefined): the Potency was 22.4 µM (active).
Consider `C/C=C(/C)C(=O)O[C@H]1C(C)=C2[C@H]([C@@H]1OC(=O)CCCCCCC)[C@@](C)(OC(C)=O)C[C@H](OC(=O)CCC)[C@@]1(O)[C@H]2OC(=O)[C@@]1(C)O`, for which the “activity change, negative = inhibition” value was 22.5%.
`CC(C)Oc1cccnc1N(C)C1CCN(Cc2ccccc2)CC1`: the Potency is 56.2 µM (active).
On to `Clc1cnc(Oc2ccc(Oc3ncc(Cl)cc3Cl)cc2)c(Cl)c1`, for which the “activity change, negative = inhibition” value is -13.5%.
Turning to `C[N+]1(C)C2CCC1CC(OC(=O)C(CO)c1ccccc1)C2` (centres undefined), the Potency result was “inactive”.
Regarding `CC[C@@H]1C(=O)OC[C@@H]1Cc1cncn1C`, the Potency entry was “inactive”.
Take `Cn1cnc(CCN)c1`: the “activity change, negative = inhibition” value was -20.1%.
For the compound `C=CCN1CC[C@]23CCCCC2[C@H]1Cc1ccc(O)cc13` (some centres undefined), the “activity change, negative = inhibition” value is -16.9%.
Still for that read-out and setting: the same measure for `CS(=N)(=O)CC[C@H](N)C(=O)O` (some centres undefined): -17.9%; for `O=C(O)CC[N+](=O)[O-]`: -21.5%.
